The supplement of paper PMC6089552
The whole screen tested about 3,200 compounds, of which about 300 (9.4%) showed activity. The sample as a whole holds a higher share of actives than the screen did.

System: A673/TR/shEF
Assay: cell viability (LOESS-normalised, relative to median of negative controls) (log2 ratio); higher = more viable cells (less compound effect), active = hit call of the paper (over 3 MAD below the median)
Conditions: treatment time: 72 h
Summary of the method: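 A673/TR/shEF Ewing sarcoma cells were plated at 1,500 per well in 384-well plates and cultured with or without doxycycline, added 24 h before compounds, to induce EWS-FLI1 shRNA knockdown. Library compounds at two or more concentrations, alongside DMSO controls, were applied for three days. Cell viability was measured by CellTiter-Glo luminescence on an Envision reader. Readings were LOESS-corrected per plate, divided by the median of negative controls and log2-transformed, and hits were wells lying at least three median absolute deviations from the median of all screened wells.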

[1] = 0.25 µM, library screen: screen1, EWS-FLI1 expression: high (no doxycycline)
[2] = 0.25 µM, library screen: screen1, EWS-FLI1 expression: low (doxycycline-induced shRNA knockdown)
[3] = 2.5 µM, library screen: screen1, EWS-FLI1 expression: high (no doxycycline)
[4] = 2.5 µM, library screen: screen1, EWS-FLI1 expression: low (doxycycline-induced shRNA knockdown)
[5] = 0.25 µM, library screen: screen2, EWS-FLI1 expression: high (no doxycycline)
[6] = 0.25 µM, library screen: screen2, EWS-FLI1 expression: low (doxycycline-induced shRNA knockdown)
[7] = 2.5 µM, library screen: screen2, EWS-FLI1 expression: high (no doxycycline)
[8] = 2.5 µM, library screen: screen2, EWS-FLI1 expression: low (doxycycline-induced shRNA knockdown)
[9] = 0.103 µM, library screen: screen3, EWS-FLI1 expression: high (no doxycycline)
[10] = 0.103 µM, library screen: screen3, EWS-FLI1 expression: low (doxycycline-induced shRNA knockdown)
[11] = 0.308 µM, library screen: screen3, EWS-FLI1 expression: high (no doxycycline)
[12] = 0.308 µM, library screen: screen3, EWS-FLI1 expression: low (doxycycline-induced shRNA knockdown)
[13] = 0.926 µM, library screen: screen3, EWS-FLI1 expression: high (no doxycycline)
[14] = 0.926 µM, library screen: screen3, EWS-FLI1 expression: low (doxycycline-induced shRNA knockdown)
[15] = 2.8 µM, library screen: screen3, EWS-FLI1 expression: high (no doxycycline)
[16] = 2.8 µM, library screen: screen3, EWS-FLI1 expression: low (doxycycline-induced shRNA knockdown)
[17] = 8.3 µM, library screen: screen3, EWS-FLI1 expression: high (no doxycycline)
[18] = 8.3 µM, library screen: screen3, EWS-FLI1 expression: low (doxycycline-induced shRNA knockdown)
[19] = 25 µM, library screen: screen3, EWS-FLI1 expression: high (no doxycycline)
[20] = 25 µM, library screen: screen3, EWS-FLI1 expression: low (doxycycline-induced shRNA knockdown)

Measured: cell viability (log2)

Nc1ncnc2c1c(I)cn2[C@@H]1O[C@H](CO)[C@@H](O)[C@H]1O
active: [3] -1.08 | [4] -0.349 | 25 µM, library screen: screen1, EWS-FLI1 expression: high (no doxycycline) -2.42 | 25 µM, library screen: screen1, EWS-FLI1 expression: low (doxycycline-induced shRNA knockdown) -2.11
inactive: 0.025 µM, library screen: screen1, EWS-FLI1 expression: high (no doxycycline) 0.145 | 0.025 µM, library screen: screen1, EWS-FLI1 expression: low (doxycycline-induced shRNA knockdown) -0.151 | [1] -0.0341 | [2] -0.172

Nc1ncnc2c1ncn2C1CCCC1
inactive: [5] 0.222 | [6] 0.00723 | [7] 0.162 | [8] 0.101

Nc1ncnc2c1ncn2C1CCCO1 (centres undefined)
active: [5] -0.183 | [6] -0.136 | [7] -0.771 | [8] -0.568

Nc1nccc2c1ncn2[C@@H]1O[C@H](CO)[C@@H](O)[C@H]1O
inactive: [5] 0.199 | [6] 0.0735 | [7] 0.0748 | [8] 0.125

Nc1nc(F)nc2c1ncn2[C@@H]1O[C@H](CO)[C@@H](O)[C@@H]1O
inactive: [9] -0.0149 | [10] 0.0418 | [11] 0.0122 | [12] 0.0299 | [13] -0.0547 | [14] 0.0332 | [15] 0.0695 | [16] 0.0196 | [17] 0.023 | [18] 0.0649 | [19] 0.0762 | [20] 0.0699

Nc1ncnc2c1ncn2[C@@H]1O[C@H](CO)[C@@H](O)[C@@H]1O
inactive: 0.025 µM, library screen: screen2, EWS-FLI1 expression: high (no doxycycline) 0.125 | 0.025 µM, library screen: screen2, EWS-FLI1 expression: low (doxycycline-induced shRNA knockdown) 0.0247 | [9] 0.0965 | [10] 0.0781 | [5] 0.146 | [6] 0.0437 | [11] 0.134 | [12] 0.0881 | [13] 0.113 | [14] 0.0711 | [7] 0.229 | [8] 0.0883 | [15] 0.122 | [16] 0.114 | [17] 0.0774 | [18] 0.127 | 25 µM, library screen: screen2, EWS-FLI1 expression: high (no doxycycline) 0.0602 | 25 µM, library screen: screen2, EWS-FLI1 expression: low (doxycycline-induced shRNA knockdown) 0.0701 | [19] 0.0148 | [20] 0.128

COc1ccc(C(C)C(=O)c2ccc(O)cc2O)cc1 (centres undefined)
inactive: [1] 0.0783 | [2] 0.0339 | [3] 0.16 | [4] 0.123

CCOc1ccc(C(=O)c2cc(O)c(OC)c(OC)c2O)cc1
inactive: [1] 0.0714 | [2] 0.0518 | [3] 0.162 | [4] 0.129

CC(=O)OC1CCC2(C)C3=C(CC[C@H]2C1(C)C)[C@@]1(C)CC[C@@H]([C@@H](C)CCC=C(C)C)[C@]1(C)CC3 (some centres undefined)
inactive: [1] 0.058 | [2] -0.000522 | [3] 0.0338 | [4] -0.0772

CCN1C(=O)/C(=C\c2cn(CCC#N)nc2-c2ccc(F)cc2)SC1=S
inactive: [1] 0.0868 | [2] 0.118 | [3] 0.107 | [4] -0.0141

O=C(NCc1ccco1)/C(=C\c1ccco1)NC(=O)c1cccs1
inactive: [1] 0.0268 | [2] 0.0429 | [3] 0.0986 | [4] 0.0245

O[C@@H](c1cc(C(F)(F)F)nc2c(C(F)(F)F)cccc12)[C@H]1CCCCN1
inactive: [1] 0.149 | [2] 0.0284 | [3] 0.156 | [4] 0.0765

OCC1OC(O)C(O)C(O)C1O (centres undefined)
inactive: [9] 0.00138 | [10] 0.0347 | [11] 0.0849 | [12] 0.0509 | [13] 0.0635 | [14] 0.0529 | [15] 0.0615 | [16] 0.0566 | [17] 0.0472 | [18] -0.0279 | [19] 0.168 | [20] 0.04

C=C1c2c(Cl)ccc(O)c2C(O)=C2C(=O)[C@]3(O)C(O)=C(C(N)=O)C(=O)[C@@H](N(C)C)[C@@H]3[C@@H](O)[C@H]12.O=C(O)c1cc(S(=O)(=O)O)ccc1O
inactive: [2] 0.0882 | [4] 0.0927
active: [1] -0.128 | [3] -0.126

CN(C)c1ccc(O)c2c1C[C@H]1C[C@H]3[C@H](N(C)C)C(=O)C(C(N)=O)=C(O)[C@@]3(O)C(=O)C1=C2O
active: [1] -0.177 | [3] -0.0936
inactive: [2] -0.0588 | [5] 0.0664 | [6] 0.133 | [4] 0.0344 | [7] 0.00725 | [8] 0.0554

C[C@H]1c2cccc(O)c2C(O)=C2C(=O)[C@]3(O)C(O)=C(C(N)=O)C(=O)[C@@H](N(C)C)[C@@H]3[C@@H](O)[C@@H]21
inactive: [1] 0.0339 | [2] 0.251 | [5] 0.0723 | [6] 0.0745 | [3] 0.0598 | [4] 0.256 | [7] -0.00226 | [8] 0.0538

C=C1c2cccc(O)c2C(O)=C2C(=O)[C@]3(O)C(O)=C(C(N)=O)C(=O)[C@@H](N(C)C)[C@@H]3[C@@H](O)[C@H]12
inactive: [9] -0.0411 | [10] 0.0402 | [2] 0.0695 | [11] -0.0282 | [12] 0.0462 | [13] -0.105 | [14] 0.0725 | [4] 0.152 | [15] -0.0751 | [16] 0.0891 | [17] -0.0644 | [18] 0.0589 | [19] -0.0984 | [20] 0.0914
active: [1] -0.16 | [3] -0.0967
